# Tests used:
# Test in all cases: DAPPL (digital affinity profiling via proximity ligation, sequencing); 10 mM Tris-HCl pH 7.5, 50 mM NaCl, 1 mM DTT, 4% glycerol, room temperature, 30 min; GST-TFs on glutathione beads, 16-mer random dsDNA library, 0.1% formaldehyde crosslink after washing; high values mean tight binding
# FEV = biological target: T1, FEV (Homo sapiens, UniProt Q99581 1-238); conditions: protein: recombinant; tags: N-terminal GST; dsDNA, one strand shown
# T1 sequence: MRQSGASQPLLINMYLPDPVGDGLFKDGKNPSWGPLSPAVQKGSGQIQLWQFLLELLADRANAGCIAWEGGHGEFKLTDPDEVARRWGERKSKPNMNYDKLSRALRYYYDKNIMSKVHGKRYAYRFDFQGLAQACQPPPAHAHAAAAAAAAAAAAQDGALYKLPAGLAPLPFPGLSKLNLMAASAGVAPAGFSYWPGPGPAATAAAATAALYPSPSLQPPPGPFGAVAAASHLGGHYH
# Outline: (§1)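 Beads coated with glutathione captured GST-fused human transcription factors that had been expressed in yeast, and the factors were then given DNA barcodes and pooled with a tag-only sample. The pools were incubated with 200 nmole of a random double-stranded 16-mer DNA library in Tris/NaCl/DTT/glycerol buffer for 30 min at room temperature, washed, crosslinked with 0.1% formaldehyde and proximity-ligated with BsaI/T4 ligase at 37 °C for 1 h. PCR amplification and Illumina NextSeq500 sequencing came last. Binding signal is each hexamer's read frequency for a factor divided by its frequency for the tag-only sample.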
# ETV5 = ETV5 (Homo sapiens, UniProt P41161 1-510); conditions: protein: recombinant; tags: N-terminal GST; dsDNA, one strand shown
# Sequence of ETV5 (P41161 whole entry): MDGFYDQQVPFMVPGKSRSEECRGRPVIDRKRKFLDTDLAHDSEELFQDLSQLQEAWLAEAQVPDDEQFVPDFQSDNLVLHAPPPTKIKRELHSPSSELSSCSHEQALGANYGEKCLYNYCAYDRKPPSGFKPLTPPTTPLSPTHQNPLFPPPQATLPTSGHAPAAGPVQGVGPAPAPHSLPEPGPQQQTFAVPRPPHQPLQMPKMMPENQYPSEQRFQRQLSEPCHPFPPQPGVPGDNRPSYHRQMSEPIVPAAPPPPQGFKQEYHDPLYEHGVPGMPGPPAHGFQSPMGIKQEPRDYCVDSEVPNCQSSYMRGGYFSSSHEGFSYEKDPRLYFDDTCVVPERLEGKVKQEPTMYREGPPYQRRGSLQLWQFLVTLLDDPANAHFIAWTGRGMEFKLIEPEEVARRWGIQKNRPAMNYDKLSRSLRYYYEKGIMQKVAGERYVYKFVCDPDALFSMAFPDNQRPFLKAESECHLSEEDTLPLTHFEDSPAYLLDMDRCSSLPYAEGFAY
# Outline: as §1
# HSF1 = HSF1 (Homo sapiens, UniProt Q00613 1-529); conditions: protein: recombinant; tags: N-terminal GST; chain copies: 3; dsDNA, one strand shown
# Sequence of HSF1 (Q00613 whole entry): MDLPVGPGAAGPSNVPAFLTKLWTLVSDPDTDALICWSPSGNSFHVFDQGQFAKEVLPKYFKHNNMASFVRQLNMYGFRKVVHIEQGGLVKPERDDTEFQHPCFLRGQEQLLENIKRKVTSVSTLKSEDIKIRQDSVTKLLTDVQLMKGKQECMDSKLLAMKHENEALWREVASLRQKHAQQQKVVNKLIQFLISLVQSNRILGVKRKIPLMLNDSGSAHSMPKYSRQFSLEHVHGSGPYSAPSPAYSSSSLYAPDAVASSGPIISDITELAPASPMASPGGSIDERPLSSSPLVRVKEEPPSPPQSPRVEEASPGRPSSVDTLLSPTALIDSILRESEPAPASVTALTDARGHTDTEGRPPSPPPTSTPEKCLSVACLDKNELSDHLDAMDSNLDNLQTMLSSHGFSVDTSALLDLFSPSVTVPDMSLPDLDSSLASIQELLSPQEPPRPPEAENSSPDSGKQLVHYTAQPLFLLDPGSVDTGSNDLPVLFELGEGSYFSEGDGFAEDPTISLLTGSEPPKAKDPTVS
# Outline: as §1
# SPIC = biological target: T2, SPIC (Homo sapiens, UniProt Q8N5J4 1-248); conditions: protein: recombinant; tags: N-terminal GST; dsDNA, one strand shown
# T2 sequence: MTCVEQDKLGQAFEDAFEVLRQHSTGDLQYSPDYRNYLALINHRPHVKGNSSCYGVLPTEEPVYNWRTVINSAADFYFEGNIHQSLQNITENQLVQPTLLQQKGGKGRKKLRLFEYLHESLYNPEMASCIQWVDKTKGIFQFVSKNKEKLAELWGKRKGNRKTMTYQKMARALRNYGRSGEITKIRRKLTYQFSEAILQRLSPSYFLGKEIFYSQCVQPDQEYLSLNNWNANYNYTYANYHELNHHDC
# Outline: as §1
# ELF4 = ELF4 (Homo sapiens, UniProt Q99607 1-663); conditions: protein: recombinant; tags: N-terminal GST; dsDNA, one strand shown
# Sequence of ELF4 (Q99607 whole entry): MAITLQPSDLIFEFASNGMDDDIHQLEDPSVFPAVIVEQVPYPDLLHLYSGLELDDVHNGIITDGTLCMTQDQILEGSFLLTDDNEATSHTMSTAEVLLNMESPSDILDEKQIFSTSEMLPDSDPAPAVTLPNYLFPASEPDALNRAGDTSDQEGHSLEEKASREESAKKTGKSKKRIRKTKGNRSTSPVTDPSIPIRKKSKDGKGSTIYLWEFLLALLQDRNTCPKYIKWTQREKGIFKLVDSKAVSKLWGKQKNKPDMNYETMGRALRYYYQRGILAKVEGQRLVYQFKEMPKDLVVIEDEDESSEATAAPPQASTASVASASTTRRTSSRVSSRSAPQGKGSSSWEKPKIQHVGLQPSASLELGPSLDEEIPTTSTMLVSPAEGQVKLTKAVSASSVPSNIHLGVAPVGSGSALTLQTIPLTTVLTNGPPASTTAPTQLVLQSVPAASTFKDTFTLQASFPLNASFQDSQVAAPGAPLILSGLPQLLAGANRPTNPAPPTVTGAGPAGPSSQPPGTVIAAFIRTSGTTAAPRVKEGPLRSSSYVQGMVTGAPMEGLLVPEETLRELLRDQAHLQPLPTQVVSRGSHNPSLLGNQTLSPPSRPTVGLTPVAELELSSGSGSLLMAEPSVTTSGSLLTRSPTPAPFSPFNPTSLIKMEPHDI
# Outline: as §1
# ELK4 = biological target: T3, ELK4 (Homo sapiens, UniProt P28324-2 1-405); conditions: protein: recombinant; tags: N-terminal GST; dsDNA, one strand shown
# T3 sequence: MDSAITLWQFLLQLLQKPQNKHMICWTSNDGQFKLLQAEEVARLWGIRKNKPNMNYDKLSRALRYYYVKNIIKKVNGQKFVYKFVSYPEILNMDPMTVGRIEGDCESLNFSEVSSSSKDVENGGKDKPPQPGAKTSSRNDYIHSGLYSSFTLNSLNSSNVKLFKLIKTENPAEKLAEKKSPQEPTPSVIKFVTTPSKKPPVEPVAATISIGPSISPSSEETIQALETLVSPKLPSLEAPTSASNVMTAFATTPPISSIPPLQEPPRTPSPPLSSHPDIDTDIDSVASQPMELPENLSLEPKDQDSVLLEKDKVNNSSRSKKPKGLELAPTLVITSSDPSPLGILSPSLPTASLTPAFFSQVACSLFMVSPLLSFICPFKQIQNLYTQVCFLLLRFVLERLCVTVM
# Outline: as §1
# ETV2 = biological target: T4, ETV2 (Homo sapiens, UniProt O00321 1-342); conditions: protein: recombinant; tags: N-terminal GST; dsDNA, one strand shown
# T4 sequence: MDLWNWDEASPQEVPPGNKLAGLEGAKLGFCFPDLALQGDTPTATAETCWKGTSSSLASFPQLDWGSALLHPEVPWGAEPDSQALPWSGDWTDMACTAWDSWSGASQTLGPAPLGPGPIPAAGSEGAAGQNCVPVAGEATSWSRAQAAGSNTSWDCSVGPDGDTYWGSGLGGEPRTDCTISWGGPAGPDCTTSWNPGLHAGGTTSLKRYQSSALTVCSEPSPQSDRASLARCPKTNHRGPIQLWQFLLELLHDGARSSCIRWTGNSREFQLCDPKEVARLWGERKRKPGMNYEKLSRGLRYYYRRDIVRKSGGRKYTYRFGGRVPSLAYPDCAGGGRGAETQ
# Outline: as §1
# ELF3 = biological target: T5, ELF3 (Homo sapiens, UniProt P78545 1-371); conditions: protein: recombinant; tags: N-terminal GST; dsDNA, one strand shown
# T5 sequence: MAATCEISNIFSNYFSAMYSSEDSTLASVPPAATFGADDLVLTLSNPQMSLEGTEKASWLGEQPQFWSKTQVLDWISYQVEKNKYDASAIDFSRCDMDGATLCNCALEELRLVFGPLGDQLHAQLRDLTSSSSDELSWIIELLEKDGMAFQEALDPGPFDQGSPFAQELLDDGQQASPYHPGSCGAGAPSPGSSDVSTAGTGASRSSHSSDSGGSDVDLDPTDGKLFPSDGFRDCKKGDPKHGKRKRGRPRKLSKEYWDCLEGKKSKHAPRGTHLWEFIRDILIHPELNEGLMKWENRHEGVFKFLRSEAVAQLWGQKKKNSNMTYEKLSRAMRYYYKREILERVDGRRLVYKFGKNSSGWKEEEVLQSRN
# Outline: as §1
# CRX = CRX (Homo sapiens, UniProt O43186 1-299); conditions: protein: recombinant; tags: N-terminal GST; dsDNA, one strand shown
# Sequence of CRX (O43186 whole entry): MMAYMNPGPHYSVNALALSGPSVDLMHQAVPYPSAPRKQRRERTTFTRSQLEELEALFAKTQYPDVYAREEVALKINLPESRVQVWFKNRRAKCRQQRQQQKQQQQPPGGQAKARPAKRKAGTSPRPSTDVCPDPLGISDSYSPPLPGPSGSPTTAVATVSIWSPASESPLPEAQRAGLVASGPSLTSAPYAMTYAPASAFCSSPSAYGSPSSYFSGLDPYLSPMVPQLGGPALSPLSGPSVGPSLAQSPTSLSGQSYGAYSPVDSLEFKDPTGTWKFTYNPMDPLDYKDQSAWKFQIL
# Outline: as §1
# ETV1 = ETV1 (Homo sapiens, UniProt P50549 1-477); conditions: protein: recombinant; tags: N-terminal GST; dsDNA, one strand shown
# Sequence of ETV1 (P50549 whole entry): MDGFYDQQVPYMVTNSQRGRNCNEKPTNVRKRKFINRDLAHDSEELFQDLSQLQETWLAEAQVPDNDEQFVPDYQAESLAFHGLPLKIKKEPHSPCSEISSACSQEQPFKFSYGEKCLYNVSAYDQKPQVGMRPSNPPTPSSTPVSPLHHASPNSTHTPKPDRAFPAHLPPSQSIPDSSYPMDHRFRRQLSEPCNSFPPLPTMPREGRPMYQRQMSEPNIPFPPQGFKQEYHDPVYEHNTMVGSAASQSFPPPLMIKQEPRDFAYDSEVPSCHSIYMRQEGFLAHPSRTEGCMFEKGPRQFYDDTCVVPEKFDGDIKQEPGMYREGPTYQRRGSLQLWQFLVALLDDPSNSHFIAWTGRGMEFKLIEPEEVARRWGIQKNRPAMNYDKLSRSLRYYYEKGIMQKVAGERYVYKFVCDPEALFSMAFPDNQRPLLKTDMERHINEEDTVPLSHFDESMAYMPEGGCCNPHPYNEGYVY
# Outline: as §1
# ERF = biological target: T6, ERF (Homo sapiens, UniProt P50548 1-548); conditions: protein: recombinant; tags: N-terminal GST; dsDNA, one strand shown
# T6 sequence: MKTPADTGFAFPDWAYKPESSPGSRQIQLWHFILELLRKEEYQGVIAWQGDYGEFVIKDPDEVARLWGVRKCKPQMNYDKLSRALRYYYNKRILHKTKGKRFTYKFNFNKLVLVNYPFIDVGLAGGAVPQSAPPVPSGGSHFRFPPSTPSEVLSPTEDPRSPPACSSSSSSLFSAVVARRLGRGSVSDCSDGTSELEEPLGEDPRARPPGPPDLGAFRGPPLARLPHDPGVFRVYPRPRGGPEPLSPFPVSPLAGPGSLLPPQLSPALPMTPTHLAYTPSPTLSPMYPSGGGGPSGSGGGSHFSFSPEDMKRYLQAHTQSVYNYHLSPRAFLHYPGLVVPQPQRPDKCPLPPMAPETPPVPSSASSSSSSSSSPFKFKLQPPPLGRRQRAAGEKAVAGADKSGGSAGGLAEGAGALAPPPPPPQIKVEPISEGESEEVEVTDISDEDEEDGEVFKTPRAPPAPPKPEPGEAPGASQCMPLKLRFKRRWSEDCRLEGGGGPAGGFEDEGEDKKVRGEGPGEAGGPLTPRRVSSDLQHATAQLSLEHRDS
# Outline: as §1
# ETV3L = biological target: T7, ETV3L (Homo sapiens, UniProt Q6ZN32 1-361); conditions: protein: recombinant; tags: N-terminal GST; dsDNA, one strand shown
# T7 sequence: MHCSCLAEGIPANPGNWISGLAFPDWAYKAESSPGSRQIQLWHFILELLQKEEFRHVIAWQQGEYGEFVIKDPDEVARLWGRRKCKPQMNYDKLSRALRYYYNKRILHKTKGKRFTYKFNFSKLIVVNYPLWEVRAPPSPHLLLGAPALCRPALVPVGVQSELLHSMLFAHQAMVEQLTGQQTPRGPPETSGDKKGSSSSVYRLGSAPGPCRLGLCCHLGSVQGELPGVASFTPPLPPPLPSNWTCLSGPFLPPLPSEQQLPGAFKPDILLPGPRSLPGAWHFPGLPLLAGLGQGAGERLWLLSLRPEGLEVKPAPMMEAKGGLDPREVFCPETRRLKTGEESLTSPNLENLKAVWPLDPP
# Outline: as §1
# ETS2 = biological target: T8, ETS2 (Homo sapiens, UniProt P15036 1-469); conditions: protein: recombinant; tags: N-terminal GST; dsDNA, one strand shown
# T8 sequence: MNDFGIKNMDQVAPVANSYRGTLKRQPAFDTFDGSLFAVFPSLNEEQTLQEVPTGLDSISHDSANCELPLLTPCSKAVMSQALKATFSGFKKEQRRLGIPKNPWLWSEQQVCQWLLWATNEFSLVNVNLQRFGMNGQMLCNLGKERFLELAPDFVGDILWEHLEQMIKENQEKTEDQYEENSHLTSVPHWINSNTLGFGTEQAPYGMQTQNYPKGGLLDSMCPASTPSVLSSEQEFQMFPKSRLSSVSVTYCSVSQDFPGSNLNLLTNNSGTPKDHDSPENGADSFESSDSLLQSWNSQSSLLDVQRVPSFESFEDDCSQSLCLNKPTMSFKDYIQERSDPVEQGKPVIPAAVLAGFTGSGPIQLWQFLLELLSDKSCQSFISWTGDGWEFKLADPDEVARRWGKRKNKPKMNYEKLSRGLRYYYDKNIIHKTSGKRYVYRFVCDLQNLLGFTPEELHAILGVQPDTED
# Outline: as §1
# SPDEF = biological target: T9, SPDEF (Homo sapiens, UniProt O95238 1-335); conditions: protein: recombinant; tags: N-terminal GST; dsDNA, one strand shown
# T9 sequence: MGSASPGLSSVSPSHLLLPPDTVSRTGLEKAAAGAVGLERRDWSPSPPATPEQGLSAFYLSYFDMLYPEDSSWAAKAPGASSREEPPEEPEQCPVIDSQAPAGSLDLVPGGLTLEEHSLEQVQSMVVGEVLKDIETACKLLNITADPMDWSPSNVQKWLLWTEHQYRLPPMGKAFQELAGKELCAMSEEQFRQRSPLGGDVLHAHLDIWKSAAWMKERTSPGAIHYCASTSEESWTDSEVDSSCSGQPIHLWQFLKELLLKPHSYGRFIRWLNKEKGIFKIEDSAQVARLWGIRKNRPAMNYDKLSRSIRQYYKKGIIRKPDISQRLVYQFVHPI
# Outline: as §1
# ETV7 = biological target: T10, ETV7 (Homo sapiens, UniProt Q9Y603 1-341); conditions: protein: recombinant; tags: N-terminal GST; dsDNA, one strand shown
# T10 sequence: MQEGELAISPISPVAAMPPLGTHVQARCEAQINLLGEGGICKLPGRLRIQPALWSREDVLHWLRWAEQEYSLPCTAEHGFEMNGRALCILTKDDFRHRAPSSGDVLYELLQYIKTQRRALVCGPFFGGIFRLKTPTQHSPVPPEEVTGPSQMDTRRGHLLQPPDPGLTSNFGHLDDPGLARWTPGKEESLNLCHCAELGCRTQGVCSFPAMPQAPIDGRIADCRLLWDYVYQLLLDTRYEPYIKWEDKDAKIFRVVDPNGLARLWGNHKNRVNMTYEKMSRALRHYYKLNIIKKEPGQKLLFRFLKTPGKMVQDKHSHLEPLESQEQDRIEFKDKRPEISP
# Outline: as §1
# ELF5 = biological target: T11, ELF5 (Homo sapiens, UniProt Q9UKW6-2 1-255); conditions: protein: recombinant; tags: N-terminal GST; dsDNA, one strand shown
# T11 sequence: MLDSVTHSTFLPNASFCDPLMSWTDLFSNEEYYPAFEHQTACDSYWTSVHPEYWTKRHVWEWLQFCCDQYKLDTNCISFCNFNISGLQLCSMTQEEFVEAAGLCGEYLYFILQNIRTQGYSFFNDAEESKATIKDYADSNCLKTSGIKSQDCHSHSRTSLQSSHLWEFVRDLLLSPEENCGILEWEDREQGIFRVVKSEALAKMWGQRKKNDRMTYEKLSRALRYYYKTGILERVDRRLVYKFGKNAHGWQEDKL
# Outline: as §1
# ETV3 = biological target: T12, ETV3 (Homo sapiens, UniProt P41162-2 1-143); conditions: protein: recombinant; tags: N-terminal GST; dsDNA, one strand shown
# T12 sequence: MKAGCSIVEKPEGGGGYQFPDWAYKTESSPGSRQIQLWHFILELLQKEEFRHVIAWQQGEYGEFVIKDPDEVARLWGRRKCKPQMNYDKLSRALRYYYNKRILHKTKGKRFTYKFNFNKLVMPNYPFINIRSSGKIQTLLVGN
# Outline: as §1
# ETV6 = ETV6 (Homo sapiens, UniProt P41212 1-452); conditions: protein: recombinant; tags: N-terminal GST; dsDNA, one strand shown
# Sequence of ETV6 (P41212 whole entry): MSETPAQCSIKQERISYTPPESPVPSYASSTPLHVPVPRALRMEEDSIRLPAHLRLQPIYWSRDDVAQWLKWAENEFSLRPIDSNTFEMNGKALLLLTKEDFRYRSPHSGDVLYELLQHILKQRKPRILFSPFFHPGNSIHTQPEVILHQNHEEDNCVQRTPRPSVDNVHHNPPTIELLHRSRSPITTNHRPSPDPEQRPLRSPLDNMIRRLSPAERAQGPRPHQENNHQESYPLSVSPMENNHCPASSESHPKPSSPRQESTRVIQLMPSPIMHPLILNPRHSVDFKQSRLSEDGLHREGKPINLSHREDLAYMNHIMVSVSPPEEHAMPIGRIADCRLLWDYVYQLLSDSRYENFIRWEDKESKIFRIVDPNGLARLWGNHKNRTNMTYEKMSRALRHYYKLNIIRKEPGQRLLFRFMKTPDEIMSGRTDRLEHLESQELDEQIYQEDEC
# Outline: as §1
sequence,measurement,setting,value
TGCGAA,binding signal,FEV,"1.14 fold enrichment (6-mer frequency, TF over GST control)"
same,binding signal,ETV5,"1.23 fold enrichment (6-mer frequency, TF over GST control)"
same,binding signal,HSF1,"1.21 fold enrichment (6-mer frequency, TF over GST control)"
same,binding signal,SPIC,"1.02 fold enrichment (6-mer frequency, TF over GST control)"
same,binding signal,ELF4,"1.21 fold enrichment (6-mer frequency, TF over GST control)"
same,binding signal,ELK4,"1.19 fold enrichment (6-mer frequency, TF over GST control)"
same,binding signal,ETV2,"1.18 fold enrichment (6-mer frequency, TF over GST control)"
same,binding signal,ELF3,"1.14 fold enrichment (6-mer frequency, TF over GST control)"
same,binding signal,CRX,"1.06 fold enrichment (6-mer frequency, TF over GST control)"
same,binding signal,ETV1,"1.19 fold enrichment (6-mer frequency, TF over GST control)"
same,binding signal,ERF,"1.07 fold enrichment (6-mer frequency, TF over GST control)"
same,binding signal,ETV3L,"1.1 fold enrichment (6-mer frequency, TF over GST control)"
same,binding signal,ETS2,"1.1 fold enrichment (6-mer frequency, TF over GST control)"
same,binding signal,SPDEF,"1.2 fold enrichment (6-mer frequency, TF over GST control)"
same,binding signal,ETV7,"1.18 fold enrichment (6-mer frequency, TF over GST control)"
same,binding signal,ELF5,"1.13 fold enrichment (6-mer frequency, TF over GST control)"
same,binding signal,ETV3,"1.16 fold enrichment (6-mer frequency, TF over GST control)"
same,binding signal,ETV6,"1.09 fold enrichment (6-mer frequency, TF over GST control)"

# From article PMC7862700, “An all-to-all approach to the identification of sequence-specific readers for epigenetic DNA modifications on cytosine”
